Among all 1,300 compounds or so, about 460 (35%) were called active. Not shown: some 39% with an inconclusive outcome. The call rests on the fitted dose curve; in most records, active means well fitted inhibition curve with a large enough effect; inconclusive means small, poorly fitted or top-dose-only effect; inactive means flat fitted curve, though single readings scatter. The list shows a part of the results.
Each molecule was assayed against Protein phosphatase EYA2 (Homo sapiens) (UniProt O00167) (assay: qHTS for Inhibitors of the Phosphatase Activity of Eya2: Confirmatory Assay for Cherry-picked Compounds). Details: purified EYA2 phosphatase activity, qHTS confirmation; series mostly up to 46.1 µM; activity change, negative = inhibition: at the top concentration.
Chain of Protein phosphatase EYA2 (Homo sapiens) (O00167 whole entry, looked up): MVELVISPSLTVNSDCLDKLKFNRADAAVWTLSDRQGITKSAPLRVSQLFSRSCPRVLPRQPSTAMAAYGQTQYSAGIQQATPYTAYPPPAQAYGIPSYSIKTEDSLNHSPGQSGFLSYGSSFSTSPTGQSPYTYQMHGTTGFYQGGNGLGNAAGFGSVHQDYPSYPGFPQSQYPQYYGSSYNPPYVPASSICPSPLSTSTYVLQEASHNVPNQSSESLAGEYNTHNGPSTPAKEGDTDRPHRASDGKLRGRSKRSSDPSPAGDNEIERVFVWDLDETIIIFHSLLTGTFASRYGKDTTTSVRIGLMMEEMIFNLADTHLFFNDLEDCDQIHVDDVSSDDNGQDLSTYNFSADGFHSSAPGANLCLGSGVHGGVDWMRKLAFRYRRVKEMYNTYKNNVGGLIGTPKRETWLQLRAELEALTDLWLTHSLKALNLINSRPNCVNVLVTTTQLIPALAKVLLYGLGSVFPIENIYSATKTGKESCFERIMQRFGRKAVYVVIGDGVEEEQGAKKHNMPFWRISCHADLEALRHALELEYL
Method in brief: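 Eya2 (0.2 uM working solution) preincubated 10 min at room temperature with compound in pH 7.5 HEPES buffer with MgCl2, BSA, DTT. OMFP added (50 uM working solution), 10 min more; fluorescence 485/525 nm, normalized to EGTA and DMSO.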
Further: nearly all actives have a fitted effect of over 65% in size.
Potency means the concentration at half of the fitted maximal effect.
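Wherever activity change, negative = inhibition is given: 0% = DMSO wells and -100% = EGTA control giving full inhibition.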

Activity change, negative = inhibition, inactive:
CC1=CC(C)(C)Nc2ccc(OC(=O)CN3C(=O)c4ccccc4C3=O)cc21 -11.5%
COc1ccc(C(=O)N2CCOCC2)cc1S(=O)(=O)N1CCCc2ccccc21 -12.4%
NC(=O)[C@@H]1CC2(CC(c3cccc(NC(=O)COc4ccc(Cl)cc4)c3)=NO2)CN1C(=O)COc1ccc(Cl)cc1 (stereo partly specified) -21.3%
COc1ccccc1-c1noc2c1C(=O)N(Cc1cn(-c3ccc(Cl)cc3)nn1)CC2 -24.7%
CCOc1cc(C(=O)NC(C)CCc2ccccc2)cc(OCC)c1OCC (stereo unspecified) 13.9%
O=C(Cn1ccc(=O)[nH]c1=O)Nc1nccs1 -8.64%
Cc1cccc2cn[nH]c12 -0.6%
Oc1ccc(-c2nc3c4c(ncn3n2)-c2ccccc2CC42CCCC2)cc1 -18.2%
Oc1[nH]c2ccccc2c1N=Nc1nc2ccccc2s1 -30%
COC(=O)c1ccc(C23CC4(C2)[C@H](CN(CC2CCCCC2)[C@@H]4c2ccccc2)C3c2ccc(Cl)nc2)cc1 (stereo partly specified) -20.7%
CN(C)C(CNC(=O)c1ccc2c(c1)S(=O)(=O)c1ccccc1C2=O)c1ccco1 (stereo unspecified) -29.2%
Cc1cc(NC(=O)CS(=O)(=O)c2cn(Cc3cccc(Br)c3)c3ccccc23)no1 -26.3%
Cc1cc(Nc2ccc([N+](=O)[O-])cc2)c2ccccc2n1 -15.4%
NC(=O)C1CCN(CC(=O)Nc2ccc3c(c2)OCO3)CC1 22.6%
Cc1ccc(-c2csc(N3CCN(CCCn4c(C(F)(F)F)nc5ccccc54)CC3)n2)cc1 -22.1%
CCCc1nc(N2CCN(C)CC2)c2sc(=S)n(-c3ccccc3)c2n1 -21.6%
COc1ccc2cc(C(=O)N3CCN(c4ccc(F)cc4)CC3)[nH]c2c1 -5.52%
O=C1N=c2ccccc2=C1c1sc(Nc2cccc(O)c2)nc1O -24.2%
CCC(=O)Nc1nc2c(OC)ccc(OC)c2s1 -16.5%
Cc1ccccc1-c1cnc(C(O)c2c(C)cccc2C)[nH]1 (stereo unspecified) -18.5%
Cc1nc([N+](=O)[O-])cn1CC(O)c1ccc2c(c1)OCO2 (stereo unspecified) -3.27%
O=c1[nH]c(=O)n(C2C[C@H](O)[C@@H](CO)O2)cc1C(F)(F)F (stereo partly specified) -6.54%
CCOC(=O)NNc1nncc2ccccc12 3.63%
COc1ccc(F)cc1-c1cc(NC=O)c2ncc(-c3cccc(C(F)(F)F)c3)n2c1 -24.6%
O=C(O)C1=C[C@@H](c2csc3ccccc23)C[C@@H](OCc2ccc(CO)cc2)O1 -18%
OC(COc1ccc2cc(Br)ccc2c1)Cn1ccnc1 (stereo unspecified) -19.8%
CS(=O)(=O)c1ccc(-c2nnc(NC(=O)C3=COCCO3)o2)cc1 -26%
COc1ccc(Nc2nc(N)nc(CSC(=S)N3CCCCC3)n2)cc1 -20.4%
CCSc1nc2ccccc2n1C(=O)c1ccc(S(=O)(=O)N2CCCCC2)cc1 -14%
O=C(Nc1ncc(Cc2ccccc2Cl)s1)c1ccc(-c2cccc([N+](=O)[O-])c2)o1 -23%
O=C(SCc1c(O)c2ccccc2oc1=O)c1ccccc1 -21.7%
COc1ccccc1Nc1nc(-c2ccc3c(c2)NC(=O)CO3)cs1 -3.57%
CC1=C(C(=O)N2CCOCC2)CC(CC(=O)NC(c2ccccc2)c2ccccc2)C(=O)N1Cc1ccc(C(C)(C)C)cc1 (stereo unspecified) -19%
Cc1ccc(-c2nc3ccccc3s2)cc1NC(=S)NC(=O)/C=C/c1ccco1 -3.42%
COc1ccc2nc(NC(=S)NC(=O)c3ccco3)sc2c1 -18%
Cc1cc(NC(=O)c2cccs2)cc(-c2nc3ncccc3o2)c1O -12.1%
O=C(NCc1ccc2c3c(cccc13)C(=O)N2)c1cccs1 -19.4%
COc1cc(NC(=O)c2cccs2)c(OC)cc1NC(=O)Nc1ccc(F)cc1 -26.5%
O=S(=O)(c1ccccc1)[C@@]1(c2ccccc2)C[C@@H]2ON=C(c3cccc(-c4ccccc4)c3)[C@@H]2C1 -15.7%
COc1ccccc1OCc1ccc(C(=O)Nc2cc(OC)c(OC)c(OC)c2)o1 -28.2%
CC1CN(C(=O)c2cc(S(=O)(=O)N(C)c3ccc(F)cc3)ccc2Cl)CC(C)O1 (stereo unspecified) -8.46%
CN(C)c1ccc(-c2ccnc3c2CC(C)(C(=O)NCCC(F)(F)F)O3)cc1 (stereo unspecified) -26.7%
CN1C(=O)NC(c2ccccc2)(C(F)(F)F)S/C1=C(/C#N)c1nnc(N2CCOCC2)n1-c1ccccc1 (stereo unspecified) -25.7%
O=C(CNC(=O)c1[nH]cnc1C(=O)N[C@@H](Cc1ccccc1)C(=O)OCc1ccccc1)OCc1ccccc1 -17.2%
C[C@@H](NC(=O)c1nc[nH]c1C(=O)N[C@@H](Cc1ccccc1)C(=O)OC(C)(C)C)c1ccccc1 -19.4%
CCOC(=O)c1ccc(NC(=O)c2nc[nH]c2C(=O)N[C@@H](Cc2ccccc2)C(=O)OC(C)(C)C)cc1 -19%
Cc1ccc(N=Cc2cccc(O)c2O)c(C)c1 -21.4%
CCn1cc(C(=O)N[C@@H](C)C(=O)NCCCn2ccnc2)c(=O)c2cc3c(cc21)OCO3 -9.75%
CCOc1ccccc1O[C@H](c1ccccc1)[C@H]1CNCCO1 -7.05%

Potency, active:
COc1ccc(/C=N/N2CCN(Cc3ccc(C)cc3)CC2)cc1Br 15.1 µM
CCN(CC)S(=O)(=O)c1cc(OC)ccc1N=Nc1ccc(O)c2ncccc12 1.35 µM
Cn1nc([N+](=O)[O-])nc1Sc1cccc2cccnc12 1.9 µM
COc1ccc(C(NC(C)=O)c2cc(Cl)c3cccnc3c2O)cc1OC (stereo unspecified) 1.69 µM
N#Cc1c2nc3ccccc3nc2n2cc(NC(=O)c3ccc(F)cc3)ccc12 4.26 µM
CCN(CC)c1ccc(NC(=O)c2ccc3c(c2)c(C)c(C)n3C)cc1 13.5 µM
Cc1cc(OC(=O)c2ccc(Cl)cc2)cc(=O)n1C 2.39 µM
COc1cc(NS(=O)(=O)c2ccc(N/C=C\C(=O)c3ccc(OC)c(OC)c3)cc2)nc(OC)n1 9.53 µM
O=C(CCCl)Nc1cccc2cccnc12 15.1 µM
CCOC(=O)c1nn2c(C(F)(F)F)cc(-c3ccc(OC)cc3)nc2c1Br 12 µM
O=C(O)C(Cc1ccccc1)N1C(=O)/C(=C/C=C/c2ccco2)SC1=S (stereo unspecified) 6.75 µM
O=C(CSc1ccc(-c2ccccn2)nn1)N1CCCCC1 7.57 µM
COc1cc(NC(=O)c2cccs2)c(OC)cc1NC(=O)CCC(=O)Nc1ccc2ncccc2c1 1.69 µM
O=[N+]([O-])c1ccc([N+](=O)[O-])c(Nc2ccc(N3CCOCC3)cc2)c1 10.7 µM
Cc1ccccc1OCCn1cc(C(=S)N2CCN(C)CC2)c2ccccc21 16.9 µM
COc1cccc2c1C(=O)/C(=C/c1ccc(N(C)C)cc1)C2 4.26 µM
COc1ccc(NC(=O)CSc2ccc(-c3ccccn3)nn2)cc1OC 3.79 µM
CN(C)c1ccc(/C=C2\CCc3cc(N)ccc32)cc1 8.49 µM
CCCCC(Sc1ccc2nnc(-c3ccccn3)n2n1)C(=O)O (stereo unspecified) 16.9 µM
CN1CCN(C(c2ccccn2)c2cc(Cl)c3cccnc3c2O)CC1 (stereo unspecified) 2.39 µM
CN1/C(=C\C=C2/SC(=S)NC2=O)C(C)(C)c2ccccc21 15.1 µM
O=C(Oc1ccc2c(c1)OCC2=O)c1ccc(Cl)cc1 2.39 µM
COc1cnc(-c2ccccn2)nc1Oc1ccc(C(C)(C)C)cc1 3.79 µM
Cc1cc(C)nc(-n2nc(C)cc2NC(=O)c2cc3ccccc3oc2=O)n1 5.36 µM
c1ccc2c(c1)nc(Nc1ccc(N3CCCCC3)cc1)c1nncn12 16.9 µM
Cc1cccc(NC2=C(NCCO)C(=O)c3ccccc3C2=O)c1 16.9 µM
COc1cc2nc(/C=C/c3ccc(N(C)C)cc3)sc2cc1SC 19 µM
Cc1cc(/C=C2\C=Cc3ccccc32)ccc1N(C)C 7.57 µM
CN1/C(=C\C(=S)NC(=O)c2ccccc2Cl)C(C)(C)c2ccccc21 16.9 µM
O=C(O)c1ccccc1NC(c1ccccc1)c1ccc2cccnc2c1O (stereo unspecified) 3.38 µM
O=C(CSc1nc(-c2ccccc2)nc2c1Cc1ccccc1O2)Nc1ccc(C(=O)O)cc1 7.57 µM
CC1C=CCC2C(=O)N(c3ccc(OC(=O)c4cccs4)cc3)C(=O)C12 (stereo unspecified) 3.38 µM
CC(C)c1ccc2oc(-c3ccc(NC(=O)c4ncn[nH]4)cc3)nc2c1 16.9 µM
Cc1[nH]n(-c2cccc3ccccc23)c(=O)c1C=Nc1ccc2[nH]c(=O)[nH]c2c1 7.57 µM
COc1cc(NC(=O)CSc2ccc(-c3ccccn3)nn2)cc(OC)c1 2.13 µM
O=C1/C(=C\c2cccc([N+](=O)[O-])c2O)SC(=S)N1Cc1ccccc1 6.75 µM
O=C(CSc1ccc2nnc(-c3ccccn3)n2n1)Nc1ccccc1F 12 µM
O=C(NCCCO)c1ccc2nc(-c3ccco3)c(-c3ccco3)nc2c1 9.53 µM
COc1ccc(/C=C(/C#N)C(=O)Nc2ccc(O)cc2)cc1C(=O)O 9.53 µM
COc1cc(NC(=O)CN2C(=O)CSc3ccc(S(=O)(=O)N4CCCC4)cc32)cc(OC)c1 5.36 µM
CC1=C/C(=C\c2ccc(N(C)C)cc2)c2ccccc21 7.57 µM
OCCN(Cc1cccnc1)Cc1ccccn1 5.36 µM
O=C(Nc1cc([N+](=O)[O-])ccc1O)c1cccc(C(=O)Nc2cc([N+](=O)[O-])ccc2O)c1 3.79 µM
Cn1nc(C(=O)Nc2nc3ccccc3[nH]2)c2ccccc2c1=O 16.9 µM
O=c1[nH][nH]cc1C=Nc1cc(Cl)ccc1O 5.36 µM
CCOC(=O)CN1C(=O)/C(=C2\SC(=S)N(NC(=O)c3cccnc3)C2=O)c2ccccc21 19 µM
CCN(Cc1cccc(S(=O)(=O)O)c1)c1ccc(C(=C2C=CC(=[N+](CC)Cc3cccc(S(=O)(=O)O)c3)C=C2)c2ccccc2S(=O)(=O)[O-])cc1 9.53 µM

Reference: PubChem BioAssay AID720540 (National Center for Advancing Translational Sciences (NCATS), 2013)
